FBPA Giardia inh: qHTS Assay for Inhibitors of Fructose-1,6-bisphosphate Aldolase from Giardia Lamblia; actives 0.71% (n = 290,000); A8B2U2; Potency, µM (doses to about 59.6 µM), without a hit: top-dose activity, negative = inhibition, hits mostly inhibitors; AID 2451, 2010; purified Giardia FBPA; note: potency is the fitted concentration of half-maximal effect; % is set by controls: 0 for no effect and ±100 for the full control effect; nearly all actives have a fitted effect of over 55% in size
Target sequence (A8B2U2 whole entry, looked up): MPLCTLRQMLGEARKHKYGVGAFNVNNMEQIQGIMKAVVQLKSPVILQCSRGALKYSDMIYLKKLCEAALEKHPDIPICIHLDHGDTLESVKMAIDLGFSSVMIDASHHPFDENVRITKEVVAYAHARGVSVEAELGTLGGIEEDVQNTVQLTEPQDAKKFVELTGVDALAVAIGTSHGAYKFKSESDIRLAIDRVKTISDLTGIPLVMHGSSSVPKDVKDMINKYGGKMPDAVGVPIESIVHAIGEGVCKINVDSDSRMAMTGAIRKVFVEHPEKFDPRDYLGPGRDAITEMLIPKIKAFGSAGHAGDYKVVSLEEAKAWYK
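Giardia FBPA (40 nM reagent) was preincubated 10 min at RT with compound (up to 57.5 uM final), then substrate plus GAPDH/TPI/NAD/arsenate coupling system with diaphorase/resazurin was added; resorufin fluorescence (525/598 nm) was read after 20 min.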
Cycloheximide cs: Cycloheximide Counterscreen for Small Molecule Inhibitors of Shiga Toxin; max response, %; AID 2314, 2010; actives 12% (n = 300,000); cell reporter, cycloheximide protein synthesis inhibition counterscreen; in the data active = max response mostly above about 13%, no sharp cut-off; inactive = mostly below about 14%; note: read at 38.3 µM for the half of the compounds with a filed dose; 0% is about no effect
RE007 growth inh: qHTS Assay for Inhibitors of the HIV-1 protein Vpr; S. pombe RE007 Vpr strain, BacTiter-Glo ATP luminescence, 24 h; AID 651644, 2012; Potency, µM (series often up to 92.2 µM), without a hit: at the highest dose activity change, negative = less growth, actives largely listed as inhibitors; actives 0.21% (n = 360,000); active = well fitted falling curve with a large enough effect; inconclusive = small, poorly fitted or top-dose-only effect; inactive = no such curve, though single readings can be large or run the other way; note: potency is the fitted concentration of half-maximal effect; % is set by controls: 0 for no effect and ±100 for the full control effect; nearly all actives have a fitted effect of over 50% in size
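Fission yeast RE007 carrying one integrated HIV-1 vpr copy, seeded at OD 0.01 in PMG+AL medium with 23 nL pinned compound. Grown 24 h at 30 degrees; viability read by BacTiter-Glo luminescence after 5 min.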
Shiga inhibitor: A qHTS for Small Molecule Inhibitors of Shiga Toxin. actives 9.2% (n = 290,000). AID 2315, 2010. Vero cells, Shiga toxin protein synthesis inhibition reporter. inhibition, % at 38.7 µM; in the data active = inhibition mostly above about 28%, no sharp cut-off; inactive = mostly below about 43%; note: 0% is about no effect
LmPK inhibitor: qHTS Assay for Inhibitors of Leishmania Mexicana Pyruvate Kinase (LmPK); Q27686; purified LmPK, Kinase-Glo ATP luminescence, 1 h; Potency, µM (highest dose often 57.5 µM), without a hit: at the top dose activity change, negative = inhibition, actives largely listed as inhibitors; actives 0.37% (n = 290,000); note: potency is the fitted concentration of half-maximal effect; % is set by controls: 0 for no effect and ±100 for the full control effect
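Screened at intermediate enzyme activity to detect both inhibitors and activators: LmPK at 0.1 nM, with a 0.5 nM enzyme column as activation reference. PEP 0.5 mM, ADP 0.1 mM; ATP detected by luminescence after 1 h.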
Tb PYK inh: qHTS of Trypanosoma Brucei Inhibitors | TbPYK enzyme, Kinase-Glo Plus ATP luminescence, 45 min | Potency, µM (highest dose often 76.8 µM), for inactives: at the highest dose activity, negative = inhibition, hits mostly inhibitors | AID 624173, 2012 | actives 0.12% (n = 410,000); note: potency is the fitted concentration of half-maximal effect; % is set by controls: 0 for no effect and ±100 for the full control effect; nearly all actives have a fitted effect of over 50% in size
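Activity of T. brucei pyruvate kinase was followed by Kinase-Glo Plus luminescence after the enzyme reacted 45 min at room temperature with 130 uM ADP (final) and substrate. Test compounds were added before ADP at multiple concentrations.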
Active calls of the source: *; ? = inconclusive; / = no result shown; + = active, no number; [ ] = remark or other dose. Shown is part of a subset that was picked to be rich in hits. Unless noted, calls come from the whole dose curve; as a rule, active = well fitted curve in the direction sought with a large enough effect; inconclusive = small, poorly fitted or top-dose-only effect, or another doubt; inactive = no such curve, though single readings can be large; an effect the other way counts as inactive or inconclusive.

SMILES	FBPA Giardia inh	Cycloheximide cs	RE007 growth inh	Shiga inhibitor	LmPK inhibitor	Tb PYK inh
COC(=O)CSc1ncccc1-c1nc2ccccc2[nH]1	-1%	24*	-4%	+	-2%	0%
Cc1ccccc1-c1ccc(C(=O)NCc2ccccc2)o1	2%	14*	-5%	11	0%	7%
CS(=O)(=O)Nc1ccc(C(=O)Nc2ccc3c(c2)OCCO3)cc1	-2%	25*	-2%	55	-15%	6%
C=C1C2c3ccccc3C(CC2(C)O[Si](C)(C)C)N1C(=O)OC (centres undefined)	6%[12.9 µM]	/	/	/	0%[11.5 µM]	/
O=C(NC1C(=O)NNC1c1ccccc1)c1ccccc1 (centres undefined)	-8%	21*	15%	116*	0%	-22%
CC(=O)c1sc(-c2ccccc2)nc1C	-1%	35*	-21%	44	-7%	8%
O=C(CCCOc1ccccc1)Nc1nc2ccccc2[nH]1	0%	34*	-1%	68*	2%	2%
CCc1ccc(C(=O)CSc2n[nH]c(C)n2)cc1	?	44*	2%	111*	3%	?
O=C(Nc1nnc(-c2ccco2)o1)c1cccc(N2C(=O)CCC2=O)c1	?	22	25%	99*	10%	0%
CCc1ccc(CCC(=O)Nc2ccc(C)c(C)c2)o1	5%	40*	-11%	58*	3%	-4%
Cc1ccc(NC(=O)OCc2ccccc2S(C)=O)cc1 (centres undefined)	3%	30*	-2%	38	11%	0%
CCc1ccc(NC(=O)N(C2CCC(C)CC2)C2CCN(C(C)=O)CC2)cc1 (centres undefined)	-20%	31*	-16%	67*	-3%	-11%
Cc1noc(C)c1COc1cccc(C(=O)OC(C)C(=O)Nc2ccc3c(c2)OCO3)c1 (centres undefined)	-5%	-2	-6%	-7	9%	-2%
Cn1c2ccccc2c2nnc(NN)nc21	-13%	-1	8%	25	-15%	-12%
C/C(=N/Nc1ncc(Br)cn1)c1ccc(Br)cc1	12%	2	2%	33	5%	?
Cc1ccc(C)c(NC(=S)c2ccccn2)c1	2%	50*	?	95*	-6%	-9%
CCCC(=O)NC1CC(=O)N(c2ccc3c(c2)OCCO3)C1 (centres undefined)	/	/	/	/	/	-1%
CC12CCC=CC1C(c1ccc3ccccc3c1)N(Cc1ccccc1)C2=O (centres undefined)	-4%	1	/	-5	/	/
CCCOC1CCCN(C(=O)CCc2nnc(-c3ccc4c(c3)OCO4)o2)C1 (centres undefined)	/	46*	0%	117*	-12%	-1%
Cn1nccc1C(=O)Nc1ccc(Cl)cc1	-1%	28*	-15%	68*	-23%	-10%
CCc1nnc(NC(=O)c2ccc(OC)cc2OC)s1	-6%	38*	-4%	66*	-7%	-7%
O=C(CC1NCCNC1=O)Nc1ccc2c(c1)OCCO2 (centres undefined)	5%	16	-4%	-3	-2%	0%
COc1ccc(OC)c(/C=N/NC(=O)Cc2nc3ccccc3[nH]2)c1	10%	-1	-2%	-10	1%	8%
CC(=O)Nc1ccc2nc(-c3ccccc3)cn2c1	-14%	40*	3%	107*	-10%	-3%
CCOc1ccc(/C=C/C(=O)c2ccccc2)cc1OC	-3%	56*	-19%	80*	-7%	2%
Cc1c(C(=O)NCc2cccc(F)c2)oc2c1-c1[nH]ncc1CC2	/	/	/	/	/	0%
Cc1cc(C)c(S(=O)(=O)N2CCOC2CNC(=O)C(=O)NCCCN2CCOCC2)c(C)c1 (centres undefined)	/	35*	-17%	80*	-10%	0%

Source: PubChem
